Drawing on PubChem BioAssay AID624114 (Johns Hopkins Ion Channel Center, 2012), this text covers outcome for 73 molecules.

The whole screen tested about 4,000 compounds, of which about 15 (0.4%) were called active.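 Rule for the calls: active = calcium fluorescence ratio, averaged over duplicates, at least 3 SD of the buffer-well ratio, meaning a nonspecific response in receptor-free cells; inactive = the rest.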 Not all results are given here.

The test can be described thus: nonspecific Ca2+ flux in HEK293 lacking MrgX1 – cell-based, Fluo-4 calcium flux, duplicate, counter-screen for MrgX1 allosteric activator project, primary screen (AID 624114). As to conditions: parental HEK293 calcium flux, Fluo-4 fluorescence ratio; at 10 µM.
For the molecule `Cc1ccnc(NC(=O)C(C)N2C(=O)c3ccccc3C2=O)c1` (stereo not drawn), the outcome was inactive.
The same measure for `CCC(C)c1ccccc1N1CC(C(=O)N2CCN(S(=O)(=O)c3ccc(F)cc3)CC2)CC1=O` (stereo not drawn): “inactive”; for `Cc1ccc(Nc2nc(-c3ccc(O)cc3O)cs2)nc1`: “inactive”.
The value for `CCC(C)Sc1nc(C)nc2c1c(=O)n(C)c(=O)n2C` (stereo not drawn) was “inactive”.
With `Cc1ccnc(-n2sc3ccccc3c2=O)n1`, the outcome was inactive.
The value for `CCOC(=O)C1=C(O)CSC1=Nc1cccc(Cl)c1` was “inactive”; that for `COCc1nnc(NC(=O)c2ccc3c(c2)OCO3)s1` was “inactive”.
The value for `CC1(C(=O)O)CCC(C(=O)Nc2ccc(Cl)c(Cl)c2)C1(C)C` (stereo not drawn) was “inactive”.
The value for `CC(C)CNc1ncnc2c1cnn2Cc1ccc(Cl)cc1` was “inactive”; that for `CCc1ccc(N(CC(=O)Nc2sc3c(c2C(=O)OC)CCCC3)S(C)(=O)=O)cc1` was “inactive”; that for `OCCn1c(-c2ccccc2)csc1=Nc1ccccc1` was “inactive”.
In the case of `CCOc1ccc(NC(=O)CCNC(=O)c2ccc(Br)cc2)cc1`, the result was inactive.
The same measure for `Cc1ccc(C(C(=O)NC2CCCCC2)N(C(=O)c2csnn2)C2CC2)o1` (stereo not drawn): “inactive”; for `COc1ccc(-c2cc(C(F)(F)F)nc(S(C)(=O)=O)n2)cc1OC`: “inactive”; for `O=C(C1CCN(S(=O)(=O)c2cnc[nH]2)CC1)N1CCN(Cc2ccc3c(c2)OCO3)CC1`: “inactive”.
The same measure for `O=C(Nc1cccc(Cl)c1)c1cncn1-c1ccc(F)cc1`: “inactive”; for `Cc1nonc1C1CCCN1Cc1nc(-c2ccc(F)cc2F)oc1C` (stereo not drawn): “inactive”.
The same measure for `Cc1ccc2c(C)c(C(=O)N(C)CCC3CCCCO3)oc2c1C` (stereo not drawn): “inactive”; for `O=C(CN1CCN(c2ccc(Cl)cc2)CC1)N1CCCC1`: “inactive”.
On to `COc1cc2c(cc1O)C(SC)=NC(C)(C)C2`, for which the result was inactive.
The value for `FC(F)Oc1ccc(NC(=S)NCc2ccco2)cc1Cl` was “inactive”.
The value for `COc1ccc(Nc2nnc(C)c3ccccc23)cc1` was “inactive”; that for `Cc1c(C)c2c(OCC(=O)N[C@@H](C(=O)O)c3ccccc3)cc3c(c2oc1=O)CCC(C)(C)O3` was “inactive”; that for `CCSc1nsc(NC(=O)Nc2cccc(C(C)=O)c2)n1` was “inactive”.
With `Cc1c(C(=O)N2CCN(c3ccc(F)cc3)CC2)oc2c1C(=O)CCC2`, the outcome was inactive.
The same measure for `O=C(c1cccc(S(=O)(=O)Nc2ccccc2Cl)c1)N1CCN(C(=O)c2ccco2)CC1`: “inactive”.
As for `O=C(Cn1c(-c2cncs2)nc2ccccc21)NC1CCCC1`, the outcome was inactive.
Regarding `CC1(C)CC2CC(C)(CN2c2ncnc3ccc(Br)cc23)C1` (stereo not drawn), the outcome was inactive.
For the molecule `CCOC(=O)c1c(NC(=O)CSc2cn(CC)c3ccccc23)sc2c1CCC2`, the result was inactive.
For the molecule `O=C(O)CSC(NC(=O)c1cccnc1)(C(F)(F)F)C(F)(F)F`, the outcome was inactive.
The same measure for `CCOC(=O)N1CCN(C(=O)COCc2cc(-c3ccc4c(c3)OCO4)on2)CC1`: “inactive”.
As for `COc1ccc(C(=O)Nc2c(N)nc(SCC(=O)N3CCC(C)CC3)[nH]c2=O)cc1OC`, the result was inactive.
The same measure for `CCOc1cc(-c2conc2N)cc(OCC)c1OCC`: “inactive”.
Consider `O=C1CCCN1CCCNC(=S)Nc1ccc(F)c(Cl)c1`, for which the outcome was inactive.
The value for `COc1ccc(C(=O)NNC(=S)NC(=O)c2ccccc2)cc1` was “inactive”; that for `Nc1ccc(Oc2ccc(Cl)cc2)cc1` was “inactive”.
The value for `CN(CC(=O)Nc1ccccc1Cl)C(=O)COc1cccc2c1OC(C)(C)C2` was “inactive”.
Consider `CCOc1ccc2nc(/N=C/c3nc(-c4ccccc4)oc3O)sc2c1`, for which the outcome was inactive.
The same measure for `FC(F)(F)c1cc(-c2cccs2)nc(NCc2ccco2)n1`: “inactive”; for `O=C(CSc1c2c(nc3ccc(Cl)cc13)CCCC2)NCc1ccco1`: “inactive”.
The value for `COc1ccc(Nc2nc(-c3cccnc3)nc3ccccc23)cn1` was “inactive”.
The value for `CN(C)CCn1c(=S)[nH]c2ccc(Cl)cc2c1=O` was “inactive”; that for `COC(=O)c1sccc1NS(=O)(=O)c1ccc(F)cc1F` was “inactive”; that for `COc1ccc2c(c1)OC(O)(C(F)(F)C(F)F)CC2=O` (stereo not drawn) was “inactive”.
With `CC(C)NC(=S)Nc1cccc2cnccc12`, the outcome was inactive.
The value for `C=CCNC(=O)c1cc(-c2ccccc2O)on1` was “inactive”; that for `O=C(Nc1ccccc1N1CCCCC1)c1ccc2nccnc2c1` was “inactive”; that for `Cc1ccc2c(c1)c1ncnc(N3CCc4ccccc4C3)c1n2C` was “inactive”.
The value for `CCc1ccc2nc3sc(C(=O)Nc4nnc(CC)s4)c(N)c3cc2c1` was “inactive”; that for `COc1ccc(C(=O)NC(=S)NNC(=O)c2c(-c3ccccc3)noc2C)cc1` was “inactive”; that for `COc1ccccc1N(CC(=O)N1CCCCC1)S(=O)(=O)c1ccccc1` was “inactive”.
As to `CC(C)OCCCNc1ncnc2c1[nH]c1ccc(F)cc12`, the result was inactive.
The value for `COc1cc(CCC(=O)Nc2ccncc2Cl)cc(OC)c1OC` was “inactive”; that for `CCCc1[nH]nc2c1C(c1ccc(Br)s1)C(C#N)=C(N)O2` (stereo not drawn) was “inactive”.
The same measure for `O=C(Cc1ccccn1)c1ccc(O)cc1O`: “inactive”; for `Cc1cccn2c(=O)c(/C=C3\SC(=S)N(CC(C)C)C3=O)c(NCCCOC(C)C)nc12`: “inactive”.
The same measure for `O=C(Nc1ccccc1N1CCOCC1)c1csc2c1CCCC2`: “inactive”.
As to `Brc1ccccc1C1Nc2cccc3cccc(c23)N1`, the outcome was inactive.
The same measure for `Cc1ccc(NC2(C#N)C(=O)Nc3ccccc32)cc1` (stereo not drawn): “inactive”; for `Cc1nccn1CCC1CCCCN1C(=O)CCc1nnc(-c2ccsc2)o1` (stereo not drawn): “inactive”.
The same measure for `OCc1ccc(OCCCOc2cccc3cccnc23)cc1`: “inactive”.
For the molecule `COc1ccc(NC(=O)c2cc(-c3ccc(C)o3)nc3ccccc23)cc1`, the result was inactive.
The same measure for `CN1/C(=C\C=C2\N=C(c3ccc(F)cc3)OC2=O)C(C)(C)c2ccccc21`: “inactive”.
On to `COc1cc(C)c(C)cc1S(=O)(=O)N1CCCc2ccccc21`, for which the result was inactive.
For `Cc1ccc(CS(=O)(=O)c2ncc(Cl)c(C(=O)Nc3nnc(C)s3)n2)cc1`, the outcome was inactive.
Consider `O=C(Nc1nnc(-c2ccccc2)o1)c1cc(-c2cccs2)nc2ccccc12`, for which the result was inactive.
The same measure for `COC(=O)Cn1c(O)c(N=NC(=O)OC)c2ccccc21`: “inactive”.
The same measure for `CN(c1cccc(NC(=O)Nc2ccc(Cl)cc2)c1)S(C)(=O)=O`: “inactive”; for `CCc1cc(=O)oc2cc(C)cc(OCC(=O)N3CCC[C@@H]3C(=O)O)c12`: “inactive”; for `CCOC(=O)c1c(C)[nH]c(=S)c(C#N)c1-c1ccccc1`: “inactive”.
`CCOc1ccccc1C1CC(c2ccc(Cl)cc2)Nc2nc(N)nn21` (stereo not drawn): the outcome was inactive.
The value for `Cc1c(C(=O)N2CCCc3ccccc32)sc2nc(-c3ccccc3)cn12` was “inactive”; that for `O=C(Cc1nc2ccccc2[nH]c1=O)c1ccc(Cl)cc1` was “inactive”.
